Laboratory results: ChEMBL document CHEMBL2218924, “A broad activity screen in support of a chemogenomic map for kinase signalling research and drug discovery” (Biochem J, 2013)

Assays:
[1] = biological target: T1, Ephrin type-B receptor 1 (Homo sapiens) (UniProt P54762); settings: at 10 µM
T1 sequence (whole entry): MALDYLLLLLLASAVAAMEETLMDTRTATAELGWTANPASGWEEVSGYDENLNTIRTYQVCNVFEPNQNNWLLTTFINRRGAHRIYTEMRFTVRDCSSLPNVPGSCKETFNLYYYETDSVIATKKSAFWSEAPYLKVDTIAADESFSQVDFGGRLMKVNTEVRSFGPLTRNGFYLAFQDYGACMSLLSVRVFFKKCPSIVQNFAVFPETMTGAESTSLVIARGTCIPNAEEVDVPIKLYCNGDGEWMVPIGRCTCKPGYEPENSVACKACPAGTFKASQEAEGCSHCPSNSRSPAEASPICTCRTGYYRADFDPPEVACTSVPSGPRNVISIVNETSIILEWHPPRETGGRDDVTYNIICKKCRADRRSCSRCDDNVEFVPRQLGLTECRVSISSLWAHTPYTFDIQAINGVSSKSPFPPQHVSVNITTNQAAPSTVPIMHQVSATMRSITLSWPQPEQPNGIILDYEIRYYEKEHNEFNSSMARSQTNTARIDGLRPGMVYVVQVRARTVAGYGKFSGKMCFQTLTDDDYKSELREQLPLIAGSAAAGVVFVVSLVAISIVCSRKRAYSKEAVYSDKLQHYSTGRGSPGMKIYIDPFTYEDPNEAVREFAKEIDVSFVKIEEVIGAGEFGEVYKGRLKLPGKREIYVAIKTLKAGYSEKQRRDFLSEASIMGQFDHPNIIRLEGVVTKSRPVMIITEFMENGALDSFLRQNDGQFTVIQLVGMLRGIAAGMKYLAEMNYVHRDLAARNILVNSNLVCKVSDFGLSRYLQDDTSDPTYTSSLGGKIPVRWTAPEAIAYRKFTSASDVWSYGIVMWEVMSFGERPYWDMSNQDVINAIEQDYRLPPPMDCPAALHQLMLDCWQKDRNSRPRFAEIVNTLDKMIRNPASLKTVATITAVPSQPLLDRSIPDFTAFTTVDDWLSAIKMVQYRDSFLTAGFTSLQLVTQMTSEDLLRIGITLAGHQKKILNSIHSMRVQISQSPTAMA

[2] = biological target: T2, Ephrin type-B receptor 2 (Homo sapiens) (UniProt P29323); settings: at 1 µM
T2 sequence (whole entry): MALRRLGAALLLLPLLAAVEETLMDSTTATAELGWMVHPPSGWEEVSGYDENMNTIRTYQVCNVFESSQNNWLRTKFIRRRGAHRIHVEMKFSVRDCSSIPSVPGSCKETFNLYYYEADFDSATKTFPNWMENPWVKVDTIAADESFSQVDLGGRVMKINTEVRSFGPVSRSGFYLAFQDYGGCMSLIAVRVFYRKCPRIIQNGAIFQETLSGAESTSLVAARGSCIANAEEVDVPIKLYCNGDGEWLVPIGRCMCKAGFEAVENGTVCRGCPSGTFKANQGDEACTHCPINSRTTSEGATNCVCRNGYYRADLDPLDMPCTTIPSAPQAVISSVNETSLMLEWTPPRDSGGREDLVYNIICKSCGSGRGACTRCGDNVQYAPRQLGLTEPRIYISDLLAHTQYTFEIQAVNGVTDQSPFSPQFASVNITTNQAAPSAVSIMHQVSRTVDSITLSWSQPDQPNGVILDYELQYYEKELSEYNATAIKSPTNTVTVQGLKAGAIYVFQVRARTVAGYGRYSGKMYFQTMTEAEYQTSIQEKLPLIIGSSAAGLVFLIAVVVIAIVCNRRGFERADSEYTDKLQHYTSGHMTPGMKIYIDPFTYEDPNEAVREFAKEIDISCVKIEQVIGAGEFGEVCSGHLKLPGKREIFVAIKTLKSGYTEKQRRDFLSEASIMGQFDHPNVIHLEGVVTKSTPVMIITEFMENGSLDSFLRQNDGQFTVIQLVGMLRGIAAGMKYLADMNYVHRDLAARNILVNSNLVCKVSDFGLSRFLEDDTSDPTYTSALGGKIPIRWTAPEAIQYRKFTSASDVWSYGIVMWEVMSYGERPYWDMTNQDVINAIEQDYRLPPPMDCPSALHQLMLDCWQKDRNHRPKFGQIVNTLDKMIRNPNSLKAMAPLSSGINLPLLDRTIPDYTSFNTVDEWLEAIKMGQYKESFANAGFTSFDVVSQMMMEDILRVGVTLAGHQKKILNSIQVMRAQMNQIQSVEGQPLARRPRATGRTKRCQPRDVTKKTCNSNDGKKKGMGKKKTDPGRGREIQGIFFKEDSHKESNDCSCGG

[3] = biological target: T2, Ephrin type-B receptor 2 (Homo sapiens); settings: at 10 µM
[4] = biological target: T3, Ephrin type-B receptor 3 (Homo sapiens) (UniProt P54753); settings: at 1 µM
T3 sequence (whole entry): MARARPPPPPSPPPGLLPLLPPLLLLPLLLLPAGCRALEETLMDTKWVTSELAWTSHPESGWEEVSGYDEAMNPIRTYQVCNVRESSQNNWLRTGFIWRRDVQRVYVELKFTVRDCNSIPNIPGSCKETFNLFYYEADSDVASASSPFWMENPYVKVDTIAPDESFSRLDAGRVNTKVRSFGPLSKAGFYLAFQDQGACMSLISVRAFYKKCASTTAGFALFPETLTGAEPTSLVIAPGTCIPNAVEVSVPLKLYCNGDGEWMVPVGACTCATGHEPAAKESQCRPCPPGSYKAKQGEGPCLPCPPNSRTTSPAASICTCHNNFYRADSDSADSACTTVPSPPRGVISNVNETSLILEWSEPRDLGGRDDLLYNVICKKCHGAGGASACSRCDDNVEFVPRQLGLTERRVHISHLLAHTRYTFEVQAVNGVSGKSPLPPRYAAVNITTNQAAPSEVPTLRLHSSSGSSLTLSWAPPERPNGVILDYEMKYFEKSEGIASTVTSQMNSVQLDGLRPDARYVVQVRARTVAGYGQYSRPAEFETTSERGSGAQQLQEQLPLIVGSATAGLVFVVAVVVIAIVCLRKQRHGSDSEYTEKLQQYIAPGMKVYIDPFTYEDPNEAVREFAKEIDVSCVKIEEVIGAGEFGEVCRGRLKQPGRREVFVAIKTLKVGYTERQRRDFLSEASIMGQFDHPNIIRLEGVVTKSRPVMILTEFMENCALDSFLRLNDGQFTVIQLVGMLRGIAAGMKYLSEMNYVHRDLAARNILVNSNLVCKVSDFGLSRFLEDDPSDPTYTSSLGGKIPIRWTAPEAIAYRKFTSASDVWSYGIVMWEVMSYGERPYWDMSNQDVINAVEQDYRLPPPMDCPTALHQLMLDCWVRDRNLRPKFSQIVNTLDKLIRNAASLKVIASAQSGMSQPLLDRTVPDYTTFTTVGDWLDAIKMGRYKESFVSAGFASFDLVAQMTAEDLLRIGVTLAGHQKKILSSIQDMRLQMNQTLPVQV

[5] = biological target: T3, Ephrin type-B receptor 3 (Homo sapiens); settings: at 10 µM
[6] = biological target: T4, Ephrin type-B receptor 4 (Homo sapiens) (UniProt P54760); settings: at 1 µM
T4 sequence (whole entry): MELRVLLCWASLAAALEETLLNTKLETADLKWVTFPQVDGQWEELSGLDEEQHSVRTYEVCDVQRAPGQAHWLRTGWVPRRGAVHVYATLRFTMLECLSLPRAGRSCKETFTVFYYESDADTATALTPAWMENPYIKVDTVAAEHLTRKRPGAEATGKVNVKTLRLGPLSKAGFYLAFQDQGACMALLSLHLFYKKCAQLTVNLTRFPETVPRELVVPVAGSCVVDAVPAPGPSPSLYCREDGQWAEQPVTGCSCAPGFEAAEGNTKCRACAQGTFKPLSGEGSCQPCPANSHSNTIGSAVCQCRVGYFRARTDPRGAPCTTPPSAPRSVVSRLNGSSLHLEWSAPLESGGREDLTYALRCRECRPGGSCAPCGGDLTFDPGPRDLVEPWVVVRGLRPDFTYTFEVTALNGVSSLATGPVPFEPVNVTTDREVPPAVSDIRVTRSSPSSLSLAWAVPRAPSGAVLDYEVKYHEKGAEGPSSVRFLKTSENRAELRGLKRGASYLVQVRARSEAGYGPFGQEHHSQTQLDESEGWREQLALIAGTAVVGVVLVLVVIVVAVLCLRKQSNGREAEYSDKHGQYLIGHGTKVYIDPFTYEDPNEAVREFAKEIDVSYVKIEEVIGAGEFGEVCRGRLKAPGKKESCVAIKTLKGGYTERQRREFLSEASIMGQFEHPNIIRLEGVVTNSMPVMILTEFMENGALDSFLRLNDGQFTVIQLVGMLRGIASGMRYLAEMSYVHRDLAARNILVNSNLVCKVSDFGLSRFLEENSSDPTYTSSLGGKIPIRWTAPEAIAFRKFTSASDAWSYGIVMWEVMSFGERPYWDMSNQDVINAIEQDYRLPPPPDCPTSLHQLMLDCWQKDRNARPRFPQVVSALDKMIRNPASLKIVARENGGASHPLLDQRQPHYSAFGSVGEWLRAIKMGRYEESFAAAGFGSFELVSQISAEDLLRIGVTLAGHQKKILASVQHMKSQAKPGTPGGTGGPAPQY

[7] = biological target: T4, Ephrin type-B receptor 4 (Homo sapiens); settings: at 10 µM
[8] = biological target: Receptor tyrosine-protein kinase erbB-4 (Homo sapiens) (UniProt Q15303); settings: at 1 µM
[9] = biological target: Receptor tyrosine-protein kinase erbB-4 (Homo sapiens) (UniProt Q15303); settings: at 10 µM
[10] = biological target: Focal adhesion kinase 1 (Homo sapiens) (UniProt Q05397); settings: at 1 µM
Focal adhesion kinase 1 (Homo sapiens), sequence (Q05397 2-1052 limits assumed): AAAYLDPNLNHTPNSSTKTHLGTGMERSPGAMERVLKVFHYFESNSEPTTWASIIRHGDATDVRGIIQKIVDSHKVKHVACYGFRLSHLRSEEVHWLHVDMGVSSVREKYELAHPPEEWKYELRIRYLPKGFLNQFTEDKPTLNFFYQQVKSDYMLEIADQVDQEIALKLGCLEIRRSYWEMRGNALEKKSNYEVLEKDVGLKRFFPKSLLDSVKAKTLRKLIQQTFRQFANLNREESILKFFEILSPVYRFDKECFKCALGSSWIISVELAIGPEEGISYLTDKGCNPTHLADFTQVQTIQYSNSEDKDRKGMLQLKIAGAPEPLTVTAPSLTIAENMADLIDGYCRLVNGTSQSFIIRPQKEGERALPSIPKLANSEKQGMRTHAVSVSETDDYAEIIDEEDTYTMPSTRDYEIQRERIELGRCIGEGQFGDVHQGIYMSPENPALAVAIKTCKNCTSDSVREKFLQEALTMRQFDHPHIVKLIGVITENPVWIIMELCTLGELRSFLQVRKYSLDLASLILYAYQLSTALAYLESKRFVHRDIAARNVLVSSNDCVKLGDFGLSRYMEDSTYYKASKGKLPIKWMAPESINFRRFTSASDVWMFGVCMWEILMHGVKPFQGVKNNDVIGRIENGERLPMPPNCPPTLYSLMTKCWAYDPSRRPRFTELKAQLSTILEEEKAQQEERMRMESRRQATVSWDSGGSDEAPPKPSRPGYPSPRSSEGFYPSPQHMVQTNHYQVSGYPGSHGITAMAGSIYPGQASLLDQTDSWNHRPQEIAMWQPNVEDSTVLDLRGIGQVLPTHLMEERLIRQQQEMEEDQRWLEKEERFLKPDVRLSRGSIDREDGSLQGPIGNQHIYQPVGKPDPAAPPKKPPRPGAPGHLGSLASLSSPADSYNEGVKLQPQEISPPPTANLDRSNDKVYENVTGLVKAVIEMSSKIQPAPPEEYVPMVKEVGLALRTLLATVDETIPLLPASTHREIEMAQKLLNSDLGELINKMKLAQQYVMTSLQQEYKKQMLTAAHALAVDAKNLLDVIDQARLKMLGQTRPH

Receptor tyrosine-protein kinase erbB-4 (Homo sapiens), sequence (Q15303 whole entry): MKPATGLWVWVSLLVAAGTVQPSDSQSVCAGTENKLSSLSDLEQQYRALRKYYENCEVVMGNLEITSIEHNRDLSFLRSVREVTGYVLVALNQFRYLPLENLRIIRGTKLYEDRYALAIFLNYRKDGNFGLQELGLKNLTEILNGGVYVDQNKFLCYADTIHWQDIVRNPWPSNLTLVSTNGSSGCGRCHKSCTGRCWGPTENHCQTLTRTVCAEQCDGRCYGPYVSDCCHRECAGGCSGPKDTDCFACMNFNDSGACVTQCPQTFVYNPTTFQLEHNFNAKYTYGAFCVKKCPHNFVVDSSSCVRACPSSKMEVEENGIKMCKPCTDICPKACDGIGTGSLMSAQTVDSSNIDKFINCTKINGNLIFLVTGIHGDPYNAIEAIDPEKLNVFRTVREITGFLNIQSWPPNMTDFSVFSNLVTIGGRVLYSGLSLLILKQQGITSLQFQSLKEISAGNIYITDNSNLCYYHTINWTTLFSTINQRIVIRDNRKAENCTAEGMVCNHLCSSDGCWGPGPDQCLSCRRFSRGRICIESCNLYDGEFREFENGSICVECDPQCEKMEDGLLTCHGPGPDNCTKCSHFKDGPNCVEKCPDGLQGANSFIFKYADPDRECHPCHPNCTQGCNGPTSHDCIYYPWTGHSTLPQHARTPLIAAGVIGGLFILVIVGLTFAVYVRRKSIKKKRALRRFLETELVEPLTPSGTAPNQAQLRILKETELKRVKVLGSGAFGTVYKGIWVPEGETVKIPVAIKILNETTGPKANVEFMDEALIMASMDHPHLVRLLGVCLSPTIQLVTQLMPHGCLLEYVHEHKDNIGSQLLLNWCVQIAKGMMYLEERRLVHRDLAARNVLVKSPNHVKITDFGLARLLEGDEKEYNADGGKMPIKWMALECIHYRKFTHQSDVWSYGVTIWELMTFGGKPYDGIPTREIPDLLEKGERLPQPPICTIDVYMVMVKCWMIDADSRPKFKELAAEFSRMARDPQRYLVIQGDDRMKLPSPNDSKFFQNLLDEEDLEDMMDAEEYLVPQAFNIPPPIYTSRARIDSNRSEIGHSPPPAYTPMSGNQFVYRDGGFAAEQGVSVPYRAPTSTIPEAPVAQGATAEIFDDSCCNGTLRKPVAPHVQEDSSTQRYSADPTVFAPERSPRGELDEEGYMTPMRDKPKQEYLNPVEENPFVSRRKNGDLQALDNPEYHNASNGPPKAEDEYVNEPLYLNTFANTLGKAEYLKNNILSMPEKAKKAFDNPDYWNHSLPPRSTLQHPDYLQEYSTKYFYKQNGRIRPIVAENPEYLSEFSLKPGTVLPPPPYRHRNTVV

## Nc1ncnc2c1c(-c1ccc(Oc3ccccc3)cc1)cn2C1CCCC1
[1]
  residual activity: 70%
[2]
  residual activity: 108%
[3]
  residual activity: 101%
[4]
  residual activity: 104% (inactive)
[5]
  residual activity: 117%
[6]
  residual activity: 99%
[7]
  residual activity: 89%
[8]
  residual activity: 0%
[9]
  residual activity: -4%
[10]
  residual activity: 116%
